An excerpt weighted towards active compounds, which were near 3.3% of everything screened.
AmpC inh detg: blocks E. coli AmpC beta-lactamase in detergent assay; P00811; AmpC hydrolysis of nitrocefin, absorbance 480 nm, 0.01% Triton; Potency, µM (doses to about 114 µM), most hits filed as inhibitors; 370,000 compounds, 0.041% hits; AID 485294; note: nearly all actives have a fitted effect of over 25% in size
Target sequence (P00811 whole entry, looked up): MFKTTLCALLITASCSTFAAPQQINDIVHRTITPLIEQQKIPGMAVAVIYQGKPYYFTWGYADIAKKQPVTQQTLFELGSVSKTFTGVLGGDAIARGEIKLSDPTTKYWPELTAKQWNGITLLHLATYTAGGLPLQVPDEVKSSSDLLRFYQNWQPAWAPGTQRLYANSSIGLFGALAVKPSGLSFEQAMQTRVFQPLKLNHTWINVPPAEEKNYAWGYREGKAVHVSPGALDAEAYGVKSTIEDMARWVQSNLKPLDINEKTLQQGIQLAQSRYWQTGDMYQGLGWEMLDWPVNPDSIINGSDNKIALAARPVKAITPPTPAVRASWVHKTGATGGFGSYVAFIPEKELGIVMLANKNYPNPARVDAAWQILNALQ
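20 mM phosphate pH 7.0 + 0.01% (detergent screen) or 0.0001% Triton X-100; 5.3 nM AmpC reagent; cpd preinc 15 min RT; nitrocefin (800 uM stock) to start; A480 q20 s × 4 min; Activity was normalised to no-enzyme and no-compound control wells.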
RE007 growth inh: less growth of the S. pombe RE007 Vpr strain; S. pombe RE007 Vpr strain, BacTiter-Glo ATP luminescence, 24 h; AID 651644; 360,000 compounds, 0.21% hits; Potency, µM (top dose mostly 92.2 µM), most hits filed as inhibitors; active = well fitted falling curve with a large enough effect; inconclusive = small, poorly fitted or top-dose-only effect; inactive = no such curve, though single readings can be large or run the other way; note: nearly all actives have a fitted effect of over 50% in size
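Fission yeast strain RE007, carrying one chromosomally integrated HIV-1 vpr copy, was seeded at OD 0.01 in PMG+AL medium with 23 nL pinned compound. After 24 h at 30 °C and 99% humidity, viability was read by BacTiter-Glo luminescence.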
AmpC inh no detg: blocks E. coli AmpC beta-lactamase in detergent-free assay; 330,000 compounds, 0.52% hits; AmpC nitrocefin hydrolysis, absorbance 480 nm, 0.0001% Triton; AID 485341; Potency, µM (doses to about 57.1 µM), usual class: inhibitors; note: nearly all actives have a fitted effect of over 20% in size
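20 mM phosphate pH 7.0 + 0.01% (detergent screen) or 0.0001% Triton X-100; 5.3 nM AmpC reagent; cpd preinc 15 min RT; nitrocefin (800 uM stock) to start; A480 q20 s × 4 min; Activity was normalised to no-enzyme and no-compound control wells.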
Sm TGR block: blocks Schistosoma mansoni thioredoxin glutathione reductase | Q962Y6 | purified TGR, DTNB reduction, TNB absorbance 405 nm | Potency, µM (titrated, usually from 114 µM), actives largely listed as inhibitors | 360,000 compounds, 3% hits; note: nearly all actives have a fitted effect of over 60% in size
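Kinetic colorimetric format: TGR-catalysed, NADPH-driven DTNB reduction monitored via TNB absorbance. Enzyme dispensed at 20 nM; compound exposure 15 min at room temperature before reaction start.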
SARS PLpro yeast: blocks SARS-CoV papain-like protease in a yeast assay; S. cerevisiae expressing SARS-CoV PLpro, growth rescue; Potency, µM (highest dose often 32.9 µM), actives largely listed as activators; 330,000 compounds, 0.19% hits; AID 485353; calls by dose curve; note: nearly all actives have a fitted effect of over 55% in size
TbPYK inhibitor: blocks Trypanosoma brucei pyruvate kinase; TbPYK enzyme, Kinase-Glo Plus ATP luminescence, 45 min; Potency, µM (doses to about 76.8 µM), usual class: inhibitors; 410,000 compounds, 0.12% hits; note: nearly all actives have a fitted effect of over 50% in size
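Readout: single end-point luminescence (Kinase-Glo Plus, 10 min). Reaction conditions were TbPYK/substrate plus 130 uM ADP, 45 min at RT, pH 7.2 TEA buffer. No-enzyme wells served as controls, and data were normalized before concentration-response fitting.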
Numbers stand for hits; n = inactive; u = inconclusive; x = no result given; [ ] = another dose, or the depositor's remark. Unless noted, calls come from the whole dose curve; as a rule, active = well fitted curve in the direction sought with a large enough effect; inconclusive = small, poorly fitted or top-dose-only effect, or another doubt; inactive = no such curve, though single readings can be large; an effect the other way counts as inactive or inconclusive.

SMILES	AmpC inh detg	RE007 growth inh	AmpC inh no detg	Sm TGR block	SARS PLpro yeast	TbPYK inhibitor
O=C(/C=C/c1ccco1)N/C(=C\c1ccccc1)C(=O)NCCc1nc2ccccc2[nH]1	n	n	n	50µM	n	n
O=C1CN(C(=O)c2ccc(S(=O)(=O)N3CCCC3)cc2)C(c2ccccc2)c2cc(Br)ccc2N1 (stereo not drawn)	n	x	x	n	x	n
O=C(O)CCC(=O)CCC(=O)c1ccccc1	n	n	n	45µM	n	n
COc1ccc2c(c1)C(C1=C(O)CC(C)(C)CC1=O)C1=C(CC(C)(C)CC1=O)O2 (stereo not drawn)	n	n	n	n	n	n
CN1CCN(C(=O)c2ccc3c(c2)N(Cc2c(F)cccc2Cl)C(=O)c2ccccc2S3)CC1	n	x	x	n	x	n
CC1=C(/C=C/C(C)=C/C=C/C(C)=C/C(=O)O)C(C)(C)CCC1	n	n[18.4 µM]	n	35µM	n	n
CCOC(=O)C1(CCOc2ccccc2)CCN(Cc2ccncc2)CC1	n	n	n	28.2µM	n	n
CC(=O)c1c(COC(=O)c2ccco2)nc2ccccc2[n+]1[O-]	n	n	n	40µM	n	n
COc1cc(NCc2ccc3nc(N)nc(N)c3c2C)cc(OC)c1OC	x	x	x	x	x	n
COC(=O)C1=NN(N=O)C2(CC(=O)N(c3cc(C)cc(C)c3)C2=O)C1 (stereo not drawn)	n	n[3.69 µM]	n	25µM	n	x
COc1ccc(CCn2c(-c3ccc(C(C)(C)C)cc3)n[nH]c2=S)cc1OC	n	n	n[2.29 µM]	n	n	14µM
Cc1ccc(CC(=O)NCc2nc(-c3ccccc3)no2)cc1	n	x	x	n	x	n
O=C(O)c1ccc2c(c1)C(=O)/C(=C\c1ccco1)C2=O	n	n	n	7.1µM	n	u
O=C(O)Cc1ccc(NC2(c3ccccc3)C(=O)c3ccccc3C2=O)cc1	n	x	x	n	x	n
COc1ccc(N2C(=O)/C(=C/C=C/c3ccccc3[N+](=O)[O-])C(=O)NC2=S)cc1	n	n	n	45µM	n	20µM
CCCCN(C)S(=O)(=O)c1ccc(NC2=NS(=O)(=O)c3ccccc32)cc1	n	x	x	n	x	n
Cc1ccc(-n2c(-c3cccc(C)c3)n[nH]c2=S)cc1	n	n	n	n	u	2.8µM
CCCS(=O)(=O)c1ncc(Cl)c(C(=O)N(Cc2ccccc2)Cc2ccco2)n1	n	x	x	5.01µM	x	n
O=C(CCl)c1cc2c3c(c1)CC(=O)N3CCC2	n	n	n	1.6µM	u	n
COc1cccc(OCc2cc(=O)n3cc(C)sc3n2)c1	n	x	x	n	x	n
COc1ccc(N2CCN(C(=O)c3nc(SC)ncc3Cl)CC2)cc1	n	x	x	n	x	n
CC(=O)c1ccc(NC(=O)/C=C/c2ccc(C)o2)cc1	n	x	x	11µM	x	u
Cc1cccc(N2CCN(C(c3ccccc3)c3nnc(-c4ccccc4Cl)o3)CC2)c1C (stereo not drawn)	n	x	x	n	x	n
O=C(Nc1nc(-c2ccccn2)cs1)c1ccc([N+](=O)[O-])o1	n	n	n	10µM	n	u
Nc1c(S(=O)(=O)c2ccccc2)c2nc3ccccc3nc2n1Cc1ccco1	n	n	n	18µM	n	n
SMILES	AmpC inh detg	RE007 growth inh	AmpC inh no detg	Sm TGR block	SARS PLpro yeast	TbPYK inhibitor
COc1cccc2cc(-c3nc(Nc4cccc(C)c4)sc3C)c(=O)oc12	n	x	x	n	x	n
CO[C@]1(NC(=O)Cc2cccs2)C(=O)N2C(C(=O)O)=CC(COC(N)=O)S[C@H]21 (stereo partly drawn)	x	x	x	x	x	n
CC(=O)Nc1ccc(S(=O)(=O)NNc2cccc(C)c2)cc1	n	n	n	14µM	n	u
COc1ccc(-c2cn3c(n2)sc2cc(C(=O)Nc4cc(Cl)ccc4C)ccc23)cc1	n	x	x	n	x	n
O=c1c2ccccc2cnn1-c1nc2ccccc2[nH]1	n	u	n	n	n	13µM
CCOC(=O)c1ccoc1CSCc1ccc(C(=O)OC)o1	n	n	n	28µM	n	n
O=C(Cn1c(=O)nc(-c2ccccc2)c2ccccc21)Nc1ccc(Cl)cc1F	n	x	x	n	x	n
COc1ccc(-c2c3c([nH]c(=S)c2C#N)CCC3)cc1	u	n	n	44.7µM	n	12.6µM
CC1=NN(Cc2cc(C(C)(C)C)c(O)c(C(C)(C)C)c2)C(=O)C1	n	n	n	n	n	n
CCOc1ccc(NC(=O)CSc2nc(-c3cccs3)cc(C(F)(F)F)c2C#N)cc1	n	x	x	n	x	n
Cc1ccccc1-c1noc(CCC(=O)NCc2ccco2)n1	n	n	n	28µM	n	n
O=C(NCc1ccccc1Cl)c1cc(=O)[nH]c2ccc(S(=O)(=O)N3CCCCC3)cc12	n	x	x	n	x	n
O=C(NCc1cccc(Cl)c1)c1cnc(N2CCCCC2)c2ccccc12	n	x	x	n	x	n
CC(C)(C)c1ccc(C(=O)NCC(c2cccs2)S(=O)(=O)c2ccc(F)cc2)cc1 (stereo not drawn)	n	x	x	n	x	n
Cc1ccc(NCCC(=O)c2cccs2)cc1	n	u	n	1.3µM	n	n
CC(=O)c1ccc(NC(=O)c2cc3c([nH]c2=O)CC(c2ccccc2)CC3=O)cc1 (stereo not drawn)	n	x	x	n	x	n
Cn1c(Oc2ccc(F)cc2)nc2c1c(=O)n(Cc1ccccc1Cl)c(=O)n2C	n	x	x	n	x	n
Cc1cccc(C)c1OCC(O)Cn1c2ccccc2c2ccccc21 (stereo not drawn)	n	35.5µM	n	n	n	n
CCSc1nnc(NC(=O)C2CCCN(S(=O)(=O)c3cnc[nH]3)C2)s1 (stereo not drawn)	n	n	44.7µM	n	n	n
CC(=O)Nc1ccc(NC(=O)CC2Nc3cccc4cccc(c34)NC2=O)cc1 (stereo not drawn)	n	n	n	u	n	n
Cc1ccccc1C(=O)NC(C)C(c1cccs1)N1CCOCC1 (stereo not drawn)	u	n	2.8µM	n	n	n
CC(=O)c1ccc(S(=O)(=O)N2CCn3cccc3C2c2ccccc2F)cc1 (stereo not drawn)	n	x	x	n	x	n
Cc1ccc(/C=C/C(=O)O)cc1S(=O)(=O)N(CCO)CCO	n	n	n	22µM	n	n
COc1ccc(NC(=O)c2c(C)oc3ccc(O)c(CN4CCN(Cc5ccccc5)CC4)c23)cc1	n	x	x	n	x	n
COc1ccc(C(C)=O)cc1COC(=O)Cc1cc(OC)c(OC)c(OC)c1	u	n	n	11.2µM	n	n
COc1cc(CC(C)N)c(OC)cc1C (stereo not drawn)	x	x	x	x	x	n
